Results as given in ChEMBL document CHEMBL3988442, “University of Dundee, Small-Polar-MMV Screening Library” (2021).
For some of these results: Measured potencies and affinities stand elsewhere.

How the values were obtained:
Set-up in all cases: scale not given: direction of the effect not stated beside the values
[1] = target: Protein translocase subunit SecA (Escherichia coli (strain K12)) (UniProt P10408); test: Assay to Identify E. coli SecA ATPase Inhibitors; type: functional; settings: 30 µM
Sequence of Protein translocase subunit SecA (Escherichia coli (strain K12)) (P10408 whole entry): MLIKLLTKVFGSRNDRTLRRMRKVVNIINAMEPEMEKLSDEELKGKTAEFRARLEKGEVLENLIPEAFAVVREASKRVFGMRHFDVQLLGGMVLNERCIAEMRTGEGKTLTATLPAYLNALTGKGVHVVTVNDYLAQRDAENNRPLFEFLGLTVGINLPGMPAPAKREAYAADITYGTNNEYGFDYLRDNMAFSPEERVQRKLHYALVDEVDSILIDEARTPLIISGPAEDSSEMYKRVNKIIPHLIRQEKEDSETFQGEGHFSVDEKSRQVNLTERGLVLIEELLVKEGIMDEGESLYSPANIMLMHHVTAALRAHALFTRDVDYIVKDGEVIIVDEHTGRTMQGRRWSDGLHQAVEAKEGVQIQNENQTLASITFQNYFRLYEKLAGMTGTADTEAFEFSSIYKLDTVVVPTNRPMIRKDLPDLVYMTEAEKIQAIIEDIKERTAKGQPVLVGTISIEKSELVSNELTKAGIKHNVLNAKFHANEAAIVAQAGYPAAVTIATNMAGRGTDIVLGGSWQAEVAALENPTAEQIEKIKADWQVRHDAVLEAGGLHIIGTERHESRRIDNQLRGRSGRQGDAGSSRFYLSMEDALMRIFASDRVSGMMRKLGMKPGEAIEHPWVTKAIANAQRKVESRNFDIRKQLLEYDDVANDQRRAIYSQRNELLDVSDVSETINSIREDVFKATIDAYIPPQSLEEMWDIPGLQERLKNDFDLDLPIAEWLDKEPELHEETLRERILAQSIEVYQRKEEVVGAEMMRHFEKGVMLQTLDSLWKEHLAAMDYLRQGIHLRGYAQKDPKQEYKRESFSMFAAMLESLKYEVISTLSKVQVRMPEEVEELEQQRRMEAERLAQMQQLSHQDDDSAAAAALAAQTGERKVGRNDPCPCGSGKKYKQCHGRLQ

[2] = target: T1, Ubiquitin-activating enzyme e1, putative (Leishmania donovani (strain BPK282A1)) (UniProt E9BSI1); test: Leishmania donovani Ubiquitin Activating Enzyme (LdE1); type: functional; settings: 30 µM
T1 sequence (whole entry): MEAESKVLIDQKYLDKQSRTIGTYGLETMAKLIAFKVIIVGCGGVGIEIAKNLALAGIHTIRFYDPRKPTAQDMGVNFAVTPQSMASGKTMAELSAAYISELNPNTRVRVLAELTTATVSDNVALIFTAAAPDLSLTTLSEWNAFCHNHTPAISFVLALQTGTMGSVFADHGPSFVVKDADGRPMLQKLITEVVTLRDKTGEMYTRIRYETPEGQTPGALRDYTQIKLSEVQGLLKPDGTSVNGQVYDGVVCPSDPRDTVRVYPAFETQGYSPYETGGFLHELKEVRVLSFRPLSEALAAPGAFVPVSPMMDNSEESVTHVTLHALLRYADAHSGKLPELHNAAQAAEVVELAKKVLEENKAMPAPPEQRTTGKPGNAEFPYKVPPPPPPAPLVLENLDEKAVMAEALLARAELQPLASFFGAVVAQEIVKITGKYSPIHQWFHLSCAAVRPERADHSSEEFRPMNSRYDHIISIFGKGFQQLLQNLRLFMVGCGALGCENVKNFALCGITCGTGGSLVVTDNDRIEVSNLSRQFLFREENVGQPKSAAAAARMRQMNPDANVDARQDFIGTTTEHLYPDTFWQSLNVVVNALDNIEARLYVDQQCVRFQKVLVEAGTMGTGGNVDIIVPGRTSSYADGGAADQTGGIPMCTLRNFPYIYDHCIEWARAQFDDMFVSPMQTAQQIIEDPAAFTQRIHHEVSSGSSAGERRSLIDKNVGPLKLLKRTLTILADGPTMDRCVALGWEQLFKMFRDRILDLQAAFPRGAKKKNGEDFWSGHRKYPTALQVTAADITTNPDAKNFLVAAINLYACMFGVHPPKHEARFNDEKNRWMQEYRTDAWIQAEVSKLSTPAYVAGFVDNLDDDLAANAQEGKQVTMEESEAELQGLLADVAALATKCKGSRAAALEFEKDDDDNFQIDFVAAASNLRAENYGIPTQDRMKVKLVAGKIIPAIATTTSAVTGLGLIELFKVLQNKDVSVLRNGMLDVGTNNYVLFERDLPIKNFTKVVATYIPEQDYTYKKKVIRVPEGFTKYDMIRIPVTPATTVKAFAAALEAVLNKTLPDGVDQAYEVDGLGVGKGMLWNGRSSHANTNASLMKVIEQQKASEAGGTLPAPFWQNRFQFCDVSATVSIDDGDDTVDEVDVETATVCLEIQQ

[3] = target: AMP-activated protein kinase, AMPK (Homo sapiens) (UniProt P54646+O43741+P54619+Q9UGJ0+Q9Y478+Q13131+Q9UGI9); test: AMP-dependent Kinase enzyme assay. An in vitro enzyme assay that detects ADP turnover that is directly proportional to AMPK activity. This uses naive AMPK that is activated during the assay with MK-8722; type: functional; settings: 30 µM
[4] = target: Sialic acid-binding Ig-like lectin 9 (Homo sapiens) (UniProt Q9Y336); test: Hs-Siglec9 ALPHAscreen SOP 20170721; settings: 10 µM
Sequence of Sialic acid-binding Ig-like lectin 9 (Homo sapiens) (Q9Y336 whole entry): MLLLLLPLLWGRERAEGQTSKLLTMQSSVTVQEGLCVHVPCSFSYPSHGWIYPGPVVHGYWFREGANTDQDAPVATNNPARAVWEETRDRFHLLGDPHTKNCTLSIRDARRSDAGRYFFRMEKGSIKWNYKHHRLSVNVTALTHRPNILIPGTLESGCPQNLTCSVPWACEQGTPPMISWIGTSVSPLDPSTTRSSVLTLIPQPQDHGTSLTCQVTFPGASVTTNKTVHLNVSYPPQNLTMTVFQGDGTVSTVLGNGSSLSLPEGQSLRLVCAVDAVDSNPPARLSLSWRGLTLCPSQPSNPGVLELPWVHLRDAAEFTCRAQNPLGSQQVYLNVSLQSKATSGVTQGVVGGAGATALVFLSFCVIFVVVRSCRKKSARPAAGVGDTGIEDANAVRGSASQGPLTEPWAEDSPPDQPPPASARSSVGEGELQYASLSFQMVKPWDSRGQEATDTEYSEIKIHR

Trypanosoma cruzi = test: Trypanosoma cruzi phosphomannomutase and mannose-1-phosphate guanylyltransferase assay; type: functional; settings: 10 µM
[5] = target: T2, Arginase-2, mitochondrial (Homo sapiens) (UniProt P78540); test: in vitro enzyme assay to detect the production of urea directly proportional to the activity of Arginase II; type: functional; settings: 33.3 µM; further: in the data most compounds retested in dose-response had high values
T2 sequence (whole entry): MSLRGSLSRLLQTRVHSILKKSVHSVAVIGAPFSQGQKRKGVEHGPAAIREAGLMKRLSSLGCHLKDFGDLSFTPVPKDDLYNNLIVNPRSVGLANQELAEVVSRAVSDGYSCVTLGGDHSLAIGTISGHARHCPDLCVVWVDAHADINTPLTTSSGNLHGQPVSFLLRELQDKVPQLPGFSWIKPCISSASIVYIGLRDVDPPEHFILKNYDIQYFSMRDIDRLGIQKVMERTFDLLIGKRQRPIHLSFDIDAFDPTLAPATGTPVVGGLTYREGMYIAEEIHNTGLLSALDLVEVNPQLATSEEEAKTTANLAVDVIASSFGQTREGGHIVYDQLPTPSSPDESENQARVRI

[6] = target: T3, Proteasome subunit beta (Trypanosoma cruzi) (UniProt O96673); test: Trypanosoma cruzi proteasome chymotrypsin-like activity (TcProtChymo) assay.; further: in the data most compounds retested in dose-response had high values; type: functional; settings: 9.37 µM
T3 sequence (whole entry): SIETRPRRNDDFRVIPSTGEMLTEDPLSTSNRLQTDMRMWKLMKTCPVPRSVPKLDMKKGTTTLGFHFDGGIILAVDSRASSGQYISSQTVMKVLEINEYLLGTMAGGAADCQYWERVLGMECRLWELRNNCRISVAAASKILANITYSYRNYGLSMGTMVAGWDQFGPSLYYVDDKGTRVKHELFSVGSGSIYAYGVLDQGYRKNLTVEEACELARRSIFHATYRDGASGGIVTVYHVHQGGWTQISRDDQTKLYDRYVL

Homo sapiens = species: Homo sapiens; test: To identify inhibition of the IFN signalling (Jak-Stat) pathway via expression of an eGFP reporter gene under the control of an IFN-stimulated response element (ISRE) containing MxA promoter.; type: functional; settings: 30 µM
[7] = target: T4, Tyrosyl-tRNA synthetase, putative (Trypanosoma cruzi (strain CL Brener)) (UniProt Q4DSP6); test: Trypanosoma cruzi tyrosyl tRNA synthetase (TcYRS) _High Tyrosine SOP; type: functional; settings: 30 µM; further: in the data most compounds retested in dose-response had high values
T4 sequence (whole entry): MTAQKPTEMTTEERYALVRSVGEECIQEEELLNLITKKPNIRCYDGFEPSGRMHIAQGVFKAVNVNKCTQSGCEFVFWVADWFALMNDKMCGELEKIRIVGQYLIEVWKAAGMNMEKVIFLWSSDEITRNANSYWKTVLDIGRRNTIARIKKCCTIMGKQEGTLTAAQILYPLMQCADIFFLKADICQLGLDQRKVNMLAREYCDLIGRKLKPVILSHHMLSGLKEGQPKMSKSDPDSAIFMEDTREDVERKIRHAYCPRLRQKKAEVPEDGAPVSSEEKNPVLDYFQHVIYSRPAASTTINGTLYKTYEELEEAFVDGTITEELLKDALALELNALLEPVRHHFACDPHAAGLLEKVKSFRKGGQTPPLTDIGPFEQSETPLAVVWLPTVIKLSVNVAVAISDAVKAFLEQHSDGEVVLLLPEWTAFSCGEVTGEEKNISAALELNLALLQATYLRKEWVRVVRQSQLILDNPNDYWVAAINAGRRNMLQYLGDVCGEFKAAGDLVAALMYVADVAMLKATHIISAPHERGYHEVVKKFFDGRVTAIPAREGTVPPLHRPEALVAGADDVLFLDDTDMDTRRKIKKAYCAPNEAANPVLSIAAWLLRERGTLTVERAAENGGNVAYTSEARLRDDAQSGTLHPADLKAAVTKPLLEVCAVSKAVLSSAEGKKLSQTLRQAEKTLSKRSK

[8] = target: T4, Tyrosyl-tRNA synthetase, putative (Trypanosoma cruzi (strain CL Brener)); test: Trypanosoma cruzi tyrosyl tRNA synthetase (TcYRS) SOP; type: functional; settings: 30 µM
[9] = target: Chromo domain-containing protein 1 (Saccharomyces cerevisiae (strain ATCC 204508 / S288c) (Baker's yeast)) (UniProt P32657); test: ScCHD-1 Enzyme Inhibition Assay; type: functional; settings: 30 µM; further: in the data most compounds retested in dose-response had high values
Sequence of Chromo domain-containing protein 1 (Saccharomyces cerevisiae (strain ATCC 204508 / S288c) (Baker's yeast)) (P32657 whole entry, the tested form may be a part): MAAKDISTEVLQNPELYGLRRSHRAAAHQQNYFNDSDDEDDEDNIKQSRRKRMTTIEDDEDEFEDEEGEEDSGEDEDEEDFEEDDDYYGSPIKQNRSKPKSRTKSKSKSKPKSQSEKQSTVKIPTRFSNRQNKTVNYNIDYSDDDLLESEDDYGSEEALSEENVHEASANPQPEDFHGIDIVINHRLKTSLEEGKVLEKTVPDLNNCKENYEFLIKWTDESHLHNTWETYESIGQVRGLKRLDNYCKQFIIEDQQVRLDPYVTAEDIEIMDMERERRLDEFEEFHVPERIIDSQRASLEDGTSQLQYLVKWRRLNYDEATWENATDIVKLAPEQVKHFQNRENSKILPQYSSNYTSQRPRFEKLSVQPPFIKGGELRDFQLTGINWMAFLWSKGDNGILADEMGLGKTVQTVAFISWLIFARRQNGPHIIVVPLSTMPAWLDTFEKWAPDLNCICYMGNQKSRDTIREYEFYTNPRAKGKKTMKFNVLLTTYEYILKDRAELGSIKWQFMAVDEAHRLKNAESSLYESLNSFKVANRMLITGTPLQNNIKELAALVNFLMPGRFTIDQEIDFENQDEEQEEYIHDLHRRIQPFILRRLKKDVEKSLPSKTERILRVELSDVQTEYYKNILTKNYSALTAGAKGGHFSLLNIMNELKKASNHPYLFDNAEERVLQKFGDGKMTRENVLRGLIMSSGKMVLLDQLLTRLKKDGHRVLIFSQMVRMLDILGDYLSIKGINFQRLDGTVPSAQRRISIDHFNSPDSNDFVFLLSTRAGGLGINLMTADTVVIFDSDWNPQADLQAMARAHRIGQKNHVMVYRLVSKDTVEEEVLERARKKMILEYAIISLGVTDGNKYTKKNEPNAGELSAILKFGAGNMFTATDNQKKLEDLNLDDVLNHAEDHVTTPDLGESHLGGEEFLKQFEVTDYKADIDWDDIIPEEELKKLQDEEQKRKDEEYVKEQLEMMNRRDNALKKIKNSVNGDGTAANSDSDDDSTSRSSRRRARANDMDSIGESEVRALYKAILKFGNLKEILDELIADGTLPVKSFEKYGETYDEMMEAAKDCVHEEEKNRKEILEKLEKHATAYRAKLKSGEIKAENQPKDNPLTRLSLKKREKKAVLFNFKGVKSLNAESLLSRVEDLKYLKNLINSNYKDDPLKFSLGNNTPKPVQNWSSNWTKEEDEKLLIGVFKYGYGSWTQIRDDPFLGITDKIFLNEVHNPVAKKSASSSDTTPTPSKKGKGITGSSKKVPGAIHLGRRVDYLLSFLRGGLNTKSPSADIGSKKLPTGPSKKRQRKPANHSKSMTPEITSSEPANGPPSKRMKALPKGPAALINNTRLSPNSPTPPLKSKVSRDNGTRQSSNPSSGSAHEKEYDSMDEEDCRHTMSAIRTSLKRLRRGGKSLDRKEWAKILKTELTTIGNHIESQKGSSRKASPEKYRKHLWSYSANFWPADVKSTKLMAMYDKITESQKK

Structure (SMILES) | Percent Effect [1] | Percent Effect [2] | Percent Effect [3] | Percent Effect [4] | Percent Effect (Trypanosoma cruzi) | Percent Effect [5] | Percent Effect [6] | Percent Effect (Homo sapiens) | Percent Effect [7] | Percent Effect [8] | Percent Effect [9]
COc1cc(N2C[C@H]3OCC[C@H]3[C@H](C(=O)NC3CC3)C2)ncn1 | -2.33% | 5.48% | -1.57% | 8.48% | 2.18% | 0.399% | 6.93% | 0.456% | 9.38% | 6.17% | -1.62%
Cc1cc(C(=O)N2CCCC(n3cncn3)C2)c(C)n1C1CC1 (configuration not stated) | -2.41% | -3.8% | 2.66% | 1.98% | 1.54% | 2.37% | -1.54% | -3.71% | 2.08% | 2.53% | 11.1%
Cc1cc(C(=O)NC2CCCN(c3ccccc3)C2=O)on1 (configuration not stated) | -6.07% | 5.33% | -2.45% | -2.4% | -0.0974% | -1.56% | 8.37% | 5.07% | 1.64% | 13.6% | -2.89%
CN(C)S(=O)(=O)c1ccc(OCCNCCn2cccn2)cc1 | -6.54% | 1.27% | 2.35% | -1.53% | -1.13% | 1.5% | 5.15% | 11.8% | -1.04% | -12.7% | -41.4%
O=C(Cn1cccnc1=O)NC(Cc1ccsc1)c1ccccn1 (configuration not stated) | -10% | 14.9% | 0.845% | 8.55% | 1.98% | 0.232% | 5.3% | 2.88% | 5.38% | 9.09% | -19.6%
Cc1nn(C)c(C)c1C1CCCN1Cc1nc(-c2ccco2)oc1C (configuration not stated) | -4.35% | 18.9% | -4.34% | -6.83% | -1.76% | 3.14% | 11.3% | 18.9% | 8.91% | 13.4% | -8.93%
O=C(c1nc(=O)[nH][nH]1)N1CCCC(c2cc(C(F)(F)F)[nH]n2)C1 (configuration not stated) | -9.02% | -8.11% | -7.65% | 26.3% | 11.2% | 2.77% | 10.8% | 15.2% | 5.94% | 13.4% | -7.89%
COCc1cnc2n1CCN(Cc1cccnc1)C2C (configuration not stated) | -1.07% | 8% | 0.686% | 6.43% | 3.28% | -50.4% | -0.171% | -15.6% | 2.08% | 5% | -2.32%
CS(=O)(=O)N1CCC2(CN(C(=O)c3cccnc3)C2)C1 | -2.76% | 5.48% | -1.91% | 3.06% | -2.18% | -2.79% | 14.3% | 23.4% | 4.17% | 6.17% | -1.65%
c1cnn(CC2CCCN2c2ncnc3sccc23)c1 (configuration not stated) | -5.43% | -2.7% | 2.65% | 6.51% | -2.14% | 3.14% | -1.44% | 66.4% | 2.97% | -25.6% | 11.4%
OC(COc1ccccc1)CN1CCC(c2ccn[nH]2)CC1 (configuration not stated) | -2.35% | 15.2% | -5.68% | 0.333% | -4.82% | 3.04% | 2.05% | -21.8% | 2.46% | 13.9% | -2.28%
COc1ccc(NC(C)C(=O)N2CCN(Cc3ccccc3)CC2)cn1 (configuration not stated) | -0.598% | -2.74% | -258% | -6.68% | -0.783% | 3.18% | -6.21% | 4.99% | 1.07% | 0% | -0.618%
c1nc(CCC2CCCN2)cc(N2CCCOCC2)n1 (configuration not stated) | -4.1% | 9.46% | 11.8% | -4.56% | -6.13% | -3.02% | 9.36% | 10.3% | 3.23% | 6.49% | -5.74%
Cc1cccc(CN2CC3(CCNCC3)OCC2=O)n1 | -6.42% | 2.7% | 2.52% | -3.05% | 1.37% | -0.833% | 2.11% | 2.26% | 4.95% | 11% | -6.46%
COc1cc(C(=O)N(C2CC2)C2CC(=O)NC2=O)ccc1C (configuration not stated) | 0.67% | 12.7% | 4.42% | 4.45% | -7.84% | 8.37% | 1.72% | 24.4% | 4.43% | 11.4% | -4.59%
O=C(CSc1nncs1)N1CCN(Cc2ccc(Cl)s2)CC1 | -2.74% | 5.48% | 4.99% | 1.5% | 5.88% | 0% | 18.1% | 16.3% | 4.3% | 12.5% | -13.2%
Cc1nc(N2CC[C@@H](NC(=O)c3cnccn3)[C@H](O)C2)c2ccsc2n1 | 0.273% | 8.11% | -4.4% | 15.3% | 2.7% | 3.33% | 2.41% | 46.9% | 5.82% | 19.5% | -3.51%
